Screening results (PubChem)
Only a selection was taken, and hits are over-represented in it overall.
HIV RNase H inh-1 – blocks HIV-1 RNase H cleavage of RNA/DNA duplex; P04585; RT-RNase H RNA/DNA duplex cleavage, fluorescence; inhibition, % at 10 µM; 65,000 compounds, 1.9% hits; AID 565; in the data active means inhibition above about 50%
HIV RNase H inh-2 – confirmation of HIV-1 reverse transcriptase RNase H inhibitors | shares compounds with HIV RNase H inh-1 | Recombinant RT RNase H, fluorescent RNA/DNA duplex cleavage | inhibition, % at 10 µM | 1,000 compounds, 39% hits | AID 651; in the data active means inhibition above about 48%; inconclusive means no clear call, values can overlap the other calls
Numbers stand for hits.

What do the screens show for `CN(CC(=O)NCc1cccc(F)c1)C(=O)c1ccco1`?
HIV RNase H inh-1: inactive

How did CCN1CCN(c2ncnc3c2cnn3-c2ccc(C)cc2C)CC1 do in these assays?
HIV RNase H inh-1: inactive

How did Cc1cc(C(=O)Nc2sc3c(c2C#N)CCCCC3)cs1 do in these assays?
HIV RNase H inh-1: inactive

How did O=C(Cc1ccccc1)N1CCC(c2nc3ccccc3[nH]2)CC1 do in these assays?
HIV RNase H inh-1: inactive

Results for CCCOC(=O)c1c(N)sc2c1CCC2 ?
HIV RNase H inh-1: inactive

How did CNC(=O)c1c(NC(=O)c2nc3ccccc3s2)sc2c1CCC2 do in these assays?
HIV RNase H inh-1: inactive

Results for COc1cc(/C=C/C(=O)CC(=O)/C=C/c2ccc(O)c(OC)c2)ccc1O ?
HIV RNase H inh-1: 82.8; HIV RNase H inh-2: 56.9

What do the screens show for `CCOc1ccccc1N1CCN(C(=O)c2ccccc2)CC1`?
HIV RNase H inh-1: inactive

What do the screens show for `Cc1nnc(SCCn2c(N3CCN(c4ccccc4)CC3)nc3c2c(=O)n(C)c(=O)n3C)s1`?
HIV RNase H inh-1: inactive

What do the screens show for `CC(=O)c1ccc(N2CCN(C(=O)C3CCN(S(=O)(=O)Cc4ccccc4)CC3)CC2)cc1`?
HIV RNase H inh-1: inactive

How did CCOc1ccccc1N1CCN(S(=O)(=O)c2cccs2)CC1 do in these assays?
HIV RNase H inh-1: inactive

How did O=S(=O)(c1ccc2c(c1)OCCO2)N(Cc1ccc(F)cc1)Cc1nnc(-c2cccs2)o1 do in these assays?
HIV RNase H inh-1: inactive

What do the screens show for `COC(=O)C1=CN(C)C=C(C(=O)OC)C1c1ccc(O)c(OC)c1`?
HIV RNase H inh-1: inactive

Results for CCOC(=O)c1c(C)[nH]c(C(=O)CSc2nnc(CC(C)c3ccccc3)o2)c1C (configuration not stated) ?
HIV RNase H inh-1: 72; HIV RNase H inh-2: inconclusive

Results for COc1nc(-c2ccccc2)ccc1-c1noc(-c2ccccc2)n1 ?
HIV RNase H inh-1: inactive

What do the screens show for `N#Cc1c(NC(=O)c2ccncc2)sc2c1CCC2`?
HIV RNase H inh-1: 63.6; HIV RNase H inh-2: inactive

What do the screens show for `C=CCn1c(COc2ccc(CC)cc2)nnc1SCC(=O)N(C)C1CCS(=O)(=O)C1` (configuration not stated)?
HIV RNase H inh-1: inactive

What do the screens show for `Cc1cn(S(=O)(=O)c2ccc(Br)c3ccccc23)cn1`?
HIV RNase H inh-1: inactive

What do the screens show for `CCN(CC)CCNC(=O)C1c2cc(OC)c(OC)cc2C(=O)N2CCc3ccccc3C12` (configuration not stated)?
HIV RNase H inh-1: inactive

What do the screens show for `Cn1c(=O)[nH]c(=O)c2c1nc(N1CCCCC1)n2CCOc1ccccc1`?
HIV RNase H inh-1: inactive

Results for O=C(NCc1ccc2c(c1)OCO2)c1c(O)c2cccc3c2n(c1=O)CCC3 ?
HIV RNase H inh-1: 72.4; HIV RNase H inh-2: inactive

Results for CSc1ccc(-c2c(C#N)c(N)nc3c2CCCC3)cc1 ?
HIV RNase H inh-1: inactive

How did COc1ccc(Br)cc1C1CC(=O)N2CN(Cc3ccccc3)CSC2=C1C#N (configuration not stated) do in these assays?
HIV RNase H inh-1: inactive

How did CC1CN(S(=O)(=O)c2ccc(Cl)c(C(F)(F)F)c2)CC(C)O1 (configuration not stated) do in these assays?
HIV RNase H inh-1: inactive

How did COc1ccc(NC(=O)c2cc(-c3ccc(OC)c(OC)c3)on2)cc1OC do in these assays?
HIV RNase H inh-1: 81.1; HIV RNase H inh-2: inactive

How did C=CCn1c(SCC(=O)NCc2ccccc2)nnc1-c1ccccc1O do in these assays?
HIV RNase H inh-1: inactive

How did COCCn1c(SCC(=O)c2ccc(Cl)cc2)nnc1C(C)C do in these assays?
HIV RNase H inh-1: inactive

What do the screens show for `CC1(C)Cc2c(c(N3CCOCC3)nc3sc(C(=O)N4CCCCC4)c(N)c23)CO1`?
HIV RNase H inh-1: 72; HIV RNase H inh-2: inactive

Results for Cc1ccc(-n2ncc3c(N4CCN(c5ccccc5)CC4)ncnc32)c(C)c1 ?
HIV RNase H inh-1: inactive

Results for O=C(Cc1c(F)cccc1Cl)N1CCCC1 ?
HIV RNase H inh-1: inactive

How did NC(=O)c1c(NC(=O)CN2C(=O)CCC2=O)sc2c1CCCCC2 do in these assays?
HIV RNase H inh-1: 84.9; HIV RNase H inh-2: inactive

What do the screens show for `Cc1ccc(S(=O)(=O)Cn2nnnc2CN2CCCC3(CCCCC3)C2)cc1`?
HIV RNase H inh-1: inactive

How did Cc1ccc(NC(=O)c2cc(-c3ccco3)on2)cc1 do in these assays?
HIV RNase H inh-1: inactive

Results for CC1(C(=O)N(CC(=O)NC2CCCC2)Cc2ccco2)CC(=O)N=C2C=CC=CN21 (configuration not stated) ?
HIV RNase H inh-1: inactive

What do the screens show for `NC(=O)c1c(N)sc2c1CCCCC2`?
HIV RNase H inh-1: 72.9; HIV RNase H inh-2: inactive

Results for N#Cc1c(-c2ccco2)c2c([nH]c1=S)CCCC2 ?
HIV RNase H inh-1: 82.0; HIV RNase H inh-2: inactive

Results for CCOc1cc2c(cc1OCC)C(c1cc(OC)c(O)c(OC)c1)NCC2 (configuration not stated) ?
HIV RNase H inh-1: inactive

Results for COc1cccc2cc(C(C)=O)c(=O)oc12 ?
HIV RNase H inh-1: inactive

What do the screens show for `CCN(CC)C(=O)CSc1nc(C)cc(-c2cccs2)c1C#N`?
HIV RNase H inh-1: inactive

How did O=C(Cc1ccccc1)NCc1nc2ccccc2[nH]1 do in these assays?
HIV RNase H inh-1: inactive

Results for CCOC(=O)c1snc(-c2ccc(F)cc2)c1N ?
HIV RNase H inh-1: inactive

Results for O=C(Nc1ccc(-n2nncc2-c2ccco2)cc1)c1ccc(F)cc1 ?
HIV RNase H inh-1: inactive

Results for CCOC(=O)C1CCCN(S(=O)(=O)c2ccc(OC)c3ccccc23)C1 (configuration not stated) ?
HIV RNase H inh-1: inactive

Results for CC(=O)c1coc2ccc(OCC(=O)O)cc12 ?
HIV RNase H inh-1: inactive

Results for CC(C(=O)Nc1ccccn1)N1C(=O)C2C3C=CC(C3)C2C1=O (configuration not stated) ?
HIV RNase H inh-1: 74.1; HIV RNase H inh-2: inactive

What do the screens show for `N#CCCN(C1CCCCC1)S(=O)(=O)CCOc1ccccc1`?
HIV RNase H inh-1: inactive

How did CCOC(=O)N1CCN(C(=O)CN(c2cc(Cl)ccc2OC)S(=O)(=O)c2ccccc2)CC1 do in these assays?
HIV RNase H inh-1: inactive

Results for C=CCOC(=O)c1sc(N2C(=O)c3oc4ccccc4c(=O)c3C2c2ccco2)nc1C (configuration not stated) ?
HIV RNase H inh-1: inactive

How did COC(=O)CSCc1nc2ccccc2[nH]c1=O do in these assays?
HIV RNase H inh-1: inactive

Results for COc1nc(C)ccc1-c1noc(-c2ccncc2)n1 ?
HIV RNase H inh-1: inactive

Results for CCOC(=O)c1c(NC(=O)c2ccc(Cl)s2)sc(C)c1C ?
HIV RNase H inh-1: inactive

What do the screens show for `Nc1c(C(O)(C(F)(F)F)C(F)(F)F)ccc2ccccc12`?
HIV RNase H inh-1: inactive

Results for O=C(CSc1nnc(-c2ccncc2)n1-c1ccc(Cl)cc1)N1CCOCC1 ?
HIV RNase H inh-1: inactive

How did CCn1c(SCC(=O)N(Cc2ccccc2)C2CCS(=O)(=O)C2)nc2ccccc2c1=O (configuration not stated) do in these assays?
HIV RNase H inh-1: inactive

What do the screens show for `Cc1ccc(-c2nnn(CC(=O)Nc3ccc4nn(-c5ccccc5)nc4c3)n2)o1`?
HIV RNase H inh-1: 76.2; HIV RNase H inh-2: inconclusive

Results for Cc1nn(Cc2ccccc2Cl)c(C)c1C(=O)N1CCN(c2ccccc2)CC1 ?
HIV RNase H inh-1: inactive

What do the screens show for `O=C1C2CC=C(Cl)CC2C(=O)N1CN(Cc1ccco1)CN1C(=O)C2CC=C(Cl)CC2C1=O` (configuration not stated)?
HIV RNase H inh-1: inactive

How did CCOC(=O)CNC(=O)Cn1cnc2c(nnn2-c2cccc(Cl)c2)c1=O do in these assays?
HIV RNase H inh-1: inactive
